Common to all, as to assay: NCI-60 one-dose screen, 48 h (100 = growth as untreated, 0 = no growth, -100 = all killed)
One test concerns NCI-H23 lung. Conditions: 10 µM unless noted.
The next test relates to NCI-H322M lung. Conditions: 10 µM unless noted.
For another test, the system named is HOP-62 NSCLC. To be noted: 10 µM unless noted.
A further test deals with NCI-H460 lung. Conditions: 10 µM unless noted.
Another test concerns NCI-H522 lung. To be noted: 10 µM unless noted.
Another test has as its system A549/ATCC NSCLC. Conditions: 10 µM unless noted.
The next test concerns 786-0 renal. To be noted: 10 µM unless noted.
The test system of a further test is COLO 205 colon. To be noted: 10 µM unless noted.
The test system of the next test is DU-145 prostate. Conditions: 10 µM unless noted.
For another test, the system named is K-562 leukemia. Conditions: 10 µM unless noted.
In another test the test system is MALME-3M melanoma. To be noted: 10 µM unless noted.
The test system of a further test is MDA-MB-231 breast. Conditions: 10 µM unless noted.
The next test relates to RXF 393 renal. Conditions: 10 µM unless noted.
For the next test, the system named is SF-268 CNS. Conditions: 10 µM unless noted.
The next test relates to SF-295 CNS. Conditions: 10 µM unless noted.
In a further test the test system is SF-539 CNS. To be noted: 10 µM unless noted.
A further test has as its system UACC-257 melanoma. To be noted: 10 µM unless noted.
The next test concerns M14 melanoma. Conditions: 10 µM unless noted.
The test system of another test is NCI-H226 lung. To be noted: 10 µM unless noted.
The next test deals with HOP-92 NSCLC. To be noted: 10 µM.

The structures appear in SMILES notation. Compounds without any hit were thinned out: in the full panel of roughly 83,000, 20% have a hit.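 Treatment: one concentration, 48 hours, 96-well format. Scoring: percent growth, with anything below 10 considered active.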 Values without a mark were called inactive. The source made the active and inactive calls.

Take `COc1cc(-c2nc(SC(C)C)n(C(C)C)c(=O)c2C#N)ccc1OCc1ccccc1`: the growth was 85% in the test on NCI-H23 lung; 64.9% with NCI-H322M lung; 79% in the test on HOP-62 NSCLC; 21% in the test on NCI-H460 lung; 84% in the test on NCI-H522 lung; 36.7% in the test with A549/ATCC NSCLC. The growth in the test with 786-0 renal was 34.4%; with COLO 205 colon, 34.5%; in the test with DU-145 prostate it was 99.1%; with K-562 leukemia it was 38.8%; in the test with MALME-3M melanoma, 82.4%; in the test with MDA-MB-231 breast, 75.7%. Besides, the growth in the test with RXF 393 renal was 91.1%; in the test on SF-268 CNS, 85.6%; with SF-295 CNS, 80.3%; in the test on SF-539 CNS, 64.6%; in the test with UACC-257 melanoma, 101%; in the test on M14 melanoma, 105%.

Take `Cc1cc(S(=O)(=O)N(C)C)cc(NCC(=O)NC(=O)NCC(C)C)c1C`: the growth in the test with NCI-H23 lung was 94.5%; in the test on NCI-H226 lung, 90.7%; with NCI-H322M lung it was 100%; in the test on HOP-62 NSCLC, 78.6%; in the test on NCI-H460 lung, 109%; in the test with A549/ATCC NSCLC, 88%. Further, the growth with 786-0 renal was 91.1%; with DU-145 prostate, 85.1%; in the test on K-562 leukemia it was 97.1%; in the test with MALME-3M melanoma, 106%; with MDA-MB-231 breast it was 85.6%; in the test on RXF 393 renal, 64.8%. Moreover, the growth with SF-268 CNS was 81.5%; in the test with SF-295 CNS it was 100%; with SF-539 CNS it was 97.1%; in the test on UACC-257 melanoma, 103%; in the test on M14 melanoma, 100%.

For `COc1cc(-c2nn(C(C)(C)C)cc2-c2ccnc(NCCCNS(=O)(=O)c3cccc(F)c3)n2)ccc1Cl`, the growth in the test with NCI-H23 lung is 77.7%; in the test on NCI-H322M lung, 85.3%; in the test with HOP-62 NSCLC it was 65.4%; in the test on NCI-H460 lung it was 77.2%; in the test with HOP-92 NSCLC, 54.9%; in the test on A549/ATCC NSCLC, 50.7%. In addition, the growth in the test with 786-0 renal was 69.7%; with COLO 205 colon, 91.5%; in the test with DU-145 prostate, 69.3%; with K-562 leukemia, 33.4%; with MALME-3M melanoma, 88.4%; in the test with MDA-MB-231 breast, 61%. The growth with RXF 393 renal is -0.456% (active); in the test with SF-268 CNS it was 56.7%; in the test with SF-295 CNS, 83.7%; in the test on SF-539 CNS it was 88.4%; in the test on UACC-257 melanoma, 97.4%; in the test on M14 melanoma, 80%.

Take `COc1cc(Nc2c(C#N)cnn3cc(-c4cnn(CC(C)(C)O)c4)cc23)ccc1Cl`: the growth in the test with NCI-H23 lung is 41.4%; with NCI-H322M lung it was 41.9%; in the test with HOP-62 NSCLC it was 45.6%; with NCI-H460 lung, 59.7%; in the test on HOP-92 NSCLC, 58.1%; in the test with NCI-H522 lung, 15%. For the same compound, the growth with A549/ATCC NSCLC was 52.4%; with 786-0 renal, 34.7%; in the test on COLO 205 colon, 75.9%; with DU-145 prostate, 47.6%; in the test with K-562 leukemia, 12.9%; in the test with MALME-3M melanoma it was 67.5%. Moreover, the growth with MDA-MB-231 breast is 65.4%; in the test on RXF 393 renal, -20.3% (active); with SF-268 CNS, 56.5%; in the test with SF-295 CNS, 63%; in the test with SF-539 CNS it was 8.69% (active); with UACC-257 melanoma, 81.7%.

For `CS(=O)(=O)Nc1cc(-c2ccc3ncc(C#N)c(Nc4cccc(Cl)c4F)c3c2)cnc1Cl`, the growth is 8.28% (active) in the test with NCI-H23 lung; -10.2% (active) with NCI-H322M lung; -8.87% (active) in the test on HOP-62 NSCLC; 6.34% (active) in the test with NCI-H460 lung; -25% (active) in the test on HOP-92 NSCLC; 1.54% (active) in the test on NCI-H522 lung. Further, the growth is 4.61% (active) in the test with A549/ATCC NSCLC; 4.98% (active) in the test on 786-0 renal; -74.5% (active) with COLO 205 colon; 11.9% in the test with DU-145 prostate; 21.8% in the test on K-562 leukemia; -32.5% (active) in the test on MALME-3M melanoma. Also, the growth in the test with MDA-MB-231 breast was -8.64% (active); with SF-268 CNS, -10.1% (active); with SF-295 CNS, -10.9% (active); with SF-539 CNS it was -24.4% (active); in the test with UACC-257 melanoma, 2.63% (active).

With `O=C1[C@H]2Cc3c([nH]c4ccccc34)[C@@H](c3ccc(Cl)cc3)N2C(=O)CN1C1CCN(Cc2ccccc2)CC1`, the growth in the test with NCI-H23 lung was 73.8%; in the test with NCI-H322M lung, 57.1%; with HOP-62 NSCLC it was 74.8%; with NCI-H460 lung, 29.8%; in the test on HOP-92 NSCLC, 42.5%; in the test on NCI-H522 lung it was 81.1%. The growth was 43.8% in the test with A549/ATCC NSCLC; 64.3% in the test with 786-0 renal; 50.6% in the test on COLO 205 colon; 55.2% in the test on DU-145 prostate; 9.91% (active) in the test on K-562 leukemia; 72.9% with MALME-3M melanoma. Moreover, the growth was 55.2% in the test with MDA-MB-231 breast; 41% with RXF 393 renal; 50% in the test with SF-268 CNS; 64.9% with SF-295 CNS; 63.7% in the test on SF-539 CNS; 68% in the test with UACC-257 melanoma.

With `O=C(CSc1nc2ccccc2c(=O)n1-c1ccccc1)Nc1cccc(C(=O)/C=C/c2ccccc2Cl)c1`, the growth in the test on NCI-H23 lung is 96.8%; in the test with NCI-H322M lung it was 106%; with HOP-62 NSCLC, 118%; in the test with NCI-H460 lung it was 101%; with NCI-H522 lung, 97.4%; in the test with A549/ATCC NSCLC it was 97.6%. The growth was 105% in the test on 786-0 renal; 119% in the test on COLO 205 colon; 105% in the test on DU-145 prostate; 94.8% with K-562 leukemia; 113% in the test on MALME-3M melanoma; 99.7% in the test with MDA-MB-231 breast. In addition, the growth in the test with RXF 393 renal is 96.7%; with SF-268 CNS it was 101%; with SF-295 CNS, 102%; in the test on SF-539 CNS, 102%; in the test with UACC-257 melanoma it was 112%.

Regarding `Cc1ccc(NC(=S)NNC(=S)Nc2ccc(C)cc2)cc1`, the growth with NCI-H23 lung is 95.2%; in the test with NCI-H322M lung, 96.7%; in the test with HOP-62 NSCLC, 97.8%; with NCI-H460 lung, 112%; in the test with HOP-92 NSCLC, 93.1%; in the test on NCI-H522 lung it was 93.4%. For the same compound, the growth was 105% in the test on A549/ATCC NSCLC; 89.6% with 786-0 renal; 115% in the test on COLO 205 colon; 106% in the test with DU-145 prostate; 96.6% in the test with K-562 leukemia; 103% with MALME-3M melanoma. For the same compound, the growth in the test on MDA-MB-231 breast was 106%; in the test with SF-268 CNS it was 108%; with SF-295 CNS, 102%; in the test on SF-539 CNS it was 110%; in the test with UACC-257 melanoma, 117%.
